Reference: the supplement of paper PMC10849652
Targets with a hit are over-represented here; the source holds about 7,900 in all. About 0.6% of all pairs of compound and target were hits.

Legend:
Assay in all cases: log2 fold change, soluble protein after heating vs DMSO (PISA); higher = thermal stabilisation; K562 cells, 10 uM, 30 min; active = over 0.2 and 3.5 SD of the protein, either way, in both replicates (recomputed)
[1] = compound: CS(=O)(=O)c1ccc(-c2cnc(N)c(C(=O)Nc3ccccc3)n2)cc1
Summary of the method: (§1)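 Soluble protein was defined as the supernatant after 21,000xg for 90 min. It came from K562 cells at 2×10^6 cells/mL given 10 μM compound for 30 min, heated in aliquots for 3 min across 48°C-58°C, pooled, and extracted in PBS with 0.5% NP-40 at 4°C, and was quantified by TMTpro 16plex LC-MS/MS with equalised channel sums. Thermal stability against control samples, from duplicates, is reported as log2 fold change.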

[2] = compound: C[C@@H](Oc1cc(-c2cnn(C3CCNCC3)c2)cnc1N)c1c(Cl)ccc(F)c1Cl [crizotinib]
Summary of the method: as §1

[3] = compound: C[C@@H]1COCCN1C2=NC(=NC(=C2)C3(CC3)S(=O)(=O)C)C4=C5C=CNC5=CC=C4
Summary of the method: as §1

[4] = compound: C[C@H](C1=CC=C(C=C1)C(=O)NC2=C3C=CNC3=NC=C2)N
Summary of the method: as §1

[5] = compound: C[C@H](Nc1ncnc2nc[nH]c12)c1cc2cccc(Cl)c2c(=O)n1-c1ccccc1 [duvelisib]
Summary of the method: as §1

[6] = compound: Cc1cc(Nc2cc(CN3CCOCC3)c3nc(C)c(Cc4ccc(Cl)cc4F)n3n2)n[nH]1 [gandotinib]
Summary of the method: as §1

[7] = compound: Cc1cc(Nc2cc(N3CCN(C)CC3)nc(Sc3ccc(NC(=O)C4CC4)cc3)n2)n[nH]1 [tozasertib]
Summary of the method: as §1

[8] = compound: Cc1cc(SCc2sc(-c3ccc(C(F)(F)F)cc3)nc2C)ccc1OCC(=O)O
Summary of the method: as §1

[9] = compound: Cc1ccc(-n2nc(C(C)(C)C)cc2NC(=O)Nc2ccc(OCCN3CCOCC3)c3ccccc23)cc1 [doramapimod]
Summary of the method: as §1

[10] = compound: Cc1ccc(C(=O)N(CCCN)[C@@H](c2nc3cc(Cl)ccc3c(=O)n2Cc2ccccc2)C(C)C)cc1 [ispinesib]
Summary of the method: as §1

[11] = compound: Cc1ccc(NC(=O)c2ccc(CN3CC[C@H](N(C)C)C3)c(C(F)(F)F)c2)cc1Nc1nccc(-c2cncnc2)n1 [bafetinib]
Summary of the method: as §1

[12] = compound: Cc1cccc(CC(=O)N2CCc3c2ccc(-c2cn(C)c4ncnc(N)c24)c3F)n1
Summary of the method: as §1

[13] = compound: Cc1cn(-c2cc(NC(=O)c3ccc(C)c(Nc4nccc(-c5cccnc5)n4)c3)cc(C(F)(F)F)c2)cn1 [nilotinib]
Summary of the method: as §1

[14] = compound: Cc1nc(Nc2n[nH]c3c2CN(C(=O)N[C@H](CN(C)C)c2ccccc2)C3(C)C)c2sccc2n1
Summary of the method: as §1

[15] = compound: Cc1nc(Nc2ncc(C(=O)Nc3c(C)cccc3Cl)s2)cc(N2CCN(CCO)CC2)n1 [dasatinib]
Summary of the method: as §1

[16] = compound: Cc1ncc(-c2ccnc(Nc3ccc(S(C)(=O)=O)cc3)n2)n1C(C)C
Summary of the method: as §1

[17] = compound: Cn1cc(-c2ccc3c(c2)CCN3C(=O)Cc2cccc(C(F)(F)F)c2)c2c(N)ncnc21
Summary of the method: as §1

[18] = compound: Cn1cc(-c2ccc3nnc(C(F)(F)c4ccc5ncccc5c4)n3n2)cn1
Summary of the method: as §1

[19] = compound: Cn1cncc1[C@@](N)(c1ccc(Cl)cc1)c1ccc2c(c1)c(-c1cccc(Cl)c1)cc(=O)n2C [tipifarnib]
Summary of the method: as §1

[20] = compound: FC(F)(F)c1ccc(/C=C/c2nc(COc3ccc(CCCCn4ccnn4)cc3)co2)cc1 [mubritinib]
Summary of the method: as §1

Measured: log2 fold change

POLA1 (UniProt P09884)
Sequence of UniProt P09884 (P09884 whole entry, looked up): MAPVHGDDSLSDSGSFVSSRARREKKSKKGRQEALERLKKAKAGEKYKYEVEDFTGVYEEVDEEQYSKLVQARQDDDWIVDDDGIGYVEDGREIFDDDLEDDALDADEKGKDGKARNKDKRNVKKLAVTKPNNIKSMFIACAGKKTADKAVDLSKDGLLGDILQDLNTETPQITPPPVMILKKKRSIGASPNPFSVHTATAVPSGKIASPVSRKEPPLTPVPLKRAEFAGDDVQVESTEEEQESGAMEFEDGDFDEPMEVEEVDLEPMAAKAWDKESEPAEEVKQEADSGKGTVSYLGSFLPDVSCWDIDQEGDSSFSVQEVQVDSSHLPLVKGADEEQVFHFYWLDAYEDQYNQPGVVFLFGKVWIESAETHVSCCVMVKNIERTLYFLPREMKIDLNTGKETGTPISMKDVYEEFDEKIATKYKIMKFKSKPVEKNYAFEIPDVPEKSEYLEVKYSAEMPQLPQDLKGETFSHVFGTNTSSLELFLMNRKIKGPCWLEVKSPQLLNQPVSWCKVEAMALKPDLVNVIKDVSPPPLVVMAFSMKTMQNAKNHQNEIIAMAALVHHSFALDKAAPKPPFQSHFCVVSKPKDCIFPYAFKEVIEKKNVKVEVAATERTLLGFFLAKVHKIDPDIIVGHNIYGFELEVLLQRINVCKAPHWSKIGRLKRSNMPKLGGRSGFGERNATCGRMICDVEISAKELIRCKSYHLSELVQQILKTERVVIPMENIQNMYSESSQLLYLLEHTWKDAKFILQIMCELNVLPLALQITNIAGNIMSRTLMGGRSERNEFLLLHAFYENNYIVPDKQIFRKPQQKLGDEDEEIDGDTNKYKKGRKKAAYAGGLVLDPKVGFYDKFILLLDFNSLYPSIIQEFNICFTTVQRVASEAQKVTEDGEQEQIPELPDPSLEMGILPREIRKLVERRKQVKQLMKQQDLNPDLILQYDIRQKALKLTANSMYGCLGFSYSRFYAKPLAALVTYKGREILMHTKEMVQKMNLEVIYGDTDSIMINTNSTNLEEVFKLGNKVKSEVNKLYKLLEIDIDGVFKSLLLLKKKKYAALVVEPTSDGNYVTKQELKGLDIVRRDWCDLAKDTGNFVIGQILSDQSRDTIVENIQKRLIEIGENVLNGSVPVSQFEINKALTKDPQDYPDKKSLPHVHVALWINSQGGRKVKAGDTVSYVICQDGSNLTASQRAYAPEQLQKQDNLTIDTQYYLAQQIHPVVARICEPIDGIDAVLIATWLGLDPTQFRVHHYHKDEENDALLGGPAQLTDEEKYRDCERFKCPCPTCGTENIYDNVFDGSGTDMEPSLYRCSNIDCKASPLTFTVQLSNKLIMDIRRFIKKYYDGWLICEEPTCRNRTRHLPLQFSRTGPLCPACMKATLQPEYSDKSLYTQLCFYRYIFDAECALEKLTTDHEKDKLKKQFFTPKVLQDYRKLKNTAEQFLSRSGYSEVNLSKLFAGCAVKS
inactive: [1] 0.01 | [2] -0.041 | [3] 0.065 | [4] -0.048 | [5] 0.046 | [6] -0.069 | [7] 0.083 | [8] 0.09 | [9] -0.029 | [10] -0.036 | [11] 0.021 | [12] 0.021 | [13] -0.043 | [14] -0.033 | [15] -0.173 | [16] 0.01 | [17] 0.019 | [18] 0.014 | [19] -0.091 | [20] 0.064

PLCG1 isoform 2 (UniProt P19174)
active: [2] -0.412
inactive: [1] 0.016 | [3] -0.09 | [4] 0.16 | [5] -0.037 | [6] 0.107 | [7] 0.016 | [8] 0.161 | [9] 0.001 | [10] -0.178 | [11] -0.054 | [12] -0.08 | [13] -0.072 | [14] 0.079 | [15] -0.257 | [16] 0.024 | [17] 0.031 | [18] 0.005 | [19] -0.144 | [20] 0.11

PDCD6 (UniProt O75340)
Sequence of UniProt O75340 (O75340 whole entry, looked up): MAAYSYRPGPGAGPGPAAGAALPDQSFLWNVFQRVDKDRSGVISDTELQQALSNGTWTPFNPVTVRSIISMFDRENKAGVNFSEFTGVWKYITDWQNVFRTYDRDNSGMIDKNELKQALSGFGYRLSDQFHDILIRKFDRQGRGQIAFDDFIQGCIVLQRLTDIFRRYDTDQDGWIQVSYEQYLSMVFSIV
inactive: [1] 0.029 | [2] -0.047 | [3] 0.051 | [4] -0.021 | [5] 0.03 | [6] -0.056 | [7] 0.05 | [8] 0.038 | [9] 0.002 | [10] -0.045 | [11] -0.11 | [12] -0.005 | [13] -0.071 | [14] 0.042 | [15] -0.021 | [16] -0.026 | [17] 0.027 | [18] 0.022 | [19] -0.034 | [20] 0.009

PSMC1 (UniProt P62191)
Sequence of UniProt P62191 (P62191 whole entry, looked up): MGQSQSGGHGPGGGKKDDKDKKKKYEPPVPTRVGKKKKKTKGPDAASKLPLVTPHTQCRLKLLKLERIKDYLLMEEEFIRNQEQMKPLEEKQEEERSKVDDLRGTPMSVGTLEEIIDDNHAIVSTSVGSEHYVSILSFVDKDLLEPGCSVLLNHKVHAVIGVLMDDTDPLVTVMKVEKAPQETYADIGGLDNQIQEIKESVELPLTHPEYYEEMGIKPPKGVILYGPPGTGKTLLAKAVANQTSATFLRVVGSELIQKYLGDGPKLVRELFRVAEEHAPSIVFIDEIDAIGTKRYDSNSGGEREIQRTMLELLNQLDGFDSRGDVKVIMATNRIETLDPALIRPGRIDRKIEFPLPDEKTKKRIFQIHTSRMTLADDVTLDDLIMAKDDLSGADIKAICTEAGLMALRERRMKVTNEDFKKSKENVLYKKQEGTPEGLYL
inactive: [1] 0.011 | [2] 0.023 | [3] -0.072 | [4] 0.073 | [5] -0.047 | [6] 0.06 | [7] 0.039 | [8] 0.01 | [9] 0.033 | [10] -0.036 | [11] 0.065 | [12] 0.02 | [13] -0.025 | [14] 0.062 | [15] 0.036 | [16] -0.014 | [17] -0.082 | [18] 0 | [19] 0.087 | [20] -0.015

PARP1 (UniProt P09874)
Sequence of UniProt P09874 (P09874 whole entry, looked up): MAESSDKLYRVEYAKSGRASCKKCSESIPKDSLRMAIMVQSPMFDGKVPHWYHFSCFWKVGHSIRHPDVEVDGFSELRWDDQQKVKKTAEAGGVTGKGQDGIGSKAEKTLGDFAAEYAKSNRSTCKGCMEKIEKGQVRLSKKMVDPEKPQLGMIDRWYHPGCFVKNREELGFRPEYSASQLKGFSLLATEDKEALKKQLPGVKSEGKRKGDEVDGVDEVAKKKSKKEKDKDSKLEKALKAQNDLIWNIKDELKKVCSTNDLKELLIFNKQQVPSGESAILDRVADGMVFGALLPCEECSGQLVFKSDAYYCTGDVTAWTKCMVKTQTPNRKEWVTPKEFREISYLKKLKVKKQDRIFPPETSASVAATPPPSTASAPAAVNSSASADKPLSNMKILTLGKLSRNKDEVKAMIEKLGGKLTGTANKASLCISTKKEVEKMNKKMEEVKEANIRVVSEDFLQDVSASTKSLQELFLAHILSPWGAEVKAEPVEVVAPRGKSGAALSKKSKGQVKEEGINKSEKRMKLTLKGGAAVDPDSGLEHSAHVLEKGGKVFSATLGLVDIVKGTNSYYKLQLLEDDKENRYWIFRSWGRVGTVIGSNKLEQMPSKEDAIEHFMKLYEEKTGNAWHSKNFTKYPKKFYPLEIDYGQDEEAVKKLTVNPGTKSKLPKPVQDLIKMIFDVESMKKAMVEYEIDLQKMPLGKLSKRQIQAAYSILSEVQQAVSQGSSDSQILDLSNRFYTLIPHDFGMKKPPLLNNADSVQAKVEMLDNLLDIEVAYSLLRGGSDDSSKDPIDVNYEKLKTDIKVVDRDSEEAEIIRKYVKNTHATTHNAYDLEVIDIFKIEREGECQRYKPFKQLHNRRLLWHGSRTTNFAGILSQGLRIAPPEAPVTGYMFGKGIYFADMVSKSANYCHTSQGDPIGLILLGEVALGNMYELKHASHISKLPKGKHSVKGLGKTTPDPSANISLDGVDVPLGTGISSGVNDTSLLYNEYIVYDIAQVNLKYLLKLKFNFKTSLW
inactive: [1] 0.088 | [2] 0.037 | [3] 0.007 | [4] 0.012 | [5] 0.102 | [6] -0.029 | [7] 0.08 | [8] 0.165 | [9] -0.065 | [10] -0.126 | [11] 0.05 | [12] -0.009 | [13] -0.028 | [14] -0.112 | [15] -0.245 | [16] 0.178 | [17] 0.026 | [18] 0.131 | [19] -0.117 | [20] 0.044

PARG (UniProt Q86W56)
inactive: [1] -0.027 | [2] -0.147 | [3] 0.013 | [4] 0.016 | [5] -0.005 | [6] -0.094 | [7] 0.022 | [8] 0.123 | [9] 0.015 | [10] -0.148 | [11] 0.166 | [12] 0.118 | [13] 0.004 | [14] -0.123 | [15] -0.162 | [16] -0.025 | [17] 0.093 | [18] -0.015 | [19] -0.061 | [20] 0.061

PRKCD (UniProt Q05655)
Sequence of UniProt Q05655 (Q05655 whole entry, looked up): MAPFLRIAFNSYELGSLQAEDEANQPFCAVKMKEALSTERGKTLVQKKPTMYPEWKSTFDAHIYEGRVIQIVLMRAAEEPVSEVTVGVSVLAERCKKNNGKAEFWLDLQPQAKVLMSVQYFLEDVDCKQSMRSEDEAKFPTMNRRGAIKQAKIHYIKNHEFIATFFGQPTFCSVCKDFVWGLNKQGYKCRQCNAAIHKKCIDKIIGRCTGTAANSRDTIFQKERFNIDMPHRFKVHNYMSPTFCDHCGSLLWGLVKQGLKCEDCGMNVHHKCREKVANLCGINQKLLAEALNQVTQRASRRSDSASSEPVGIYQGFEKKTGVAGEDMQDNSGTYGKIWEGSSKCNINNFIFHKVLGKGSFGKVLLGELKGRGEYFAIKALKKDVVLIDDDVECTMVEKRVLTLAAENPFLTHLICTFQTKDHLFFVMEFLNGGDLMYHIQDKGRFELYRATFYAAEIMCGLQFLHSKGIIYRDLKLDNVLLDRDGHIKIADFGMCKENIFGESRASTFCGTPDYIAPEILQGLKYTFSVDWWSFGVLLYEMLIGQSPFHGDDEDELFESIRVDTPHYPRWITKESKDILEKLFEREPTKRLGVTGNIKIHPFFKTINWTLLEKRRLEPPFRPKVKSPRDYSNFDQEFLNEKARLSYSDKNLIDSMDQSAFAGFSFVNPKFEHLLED
active: [14] -0.261
inactive: [1] 0.05 | [2] -0.008 | [3] 0.053 | [4] -0.215 | [5] 0.009 | [6] -0.056 | [7] -0.006 | [8] 0.007 | [9] 0.005 | [10] -0.007 | [11] -0.028 | [12] -0.007 | [13] 0.033 | [15] -0.049 | [16] -0.021 | [17] 0.027 | [18] 0.102 | [19] 0.008 | [20] 0.08

PRPF3 (UniProt O43395)
inactive: [1] 0.009 | [2] -0.025 | [3] 0.114 | [4] 0.193 | [5] 0.053 | [6] -0.067 | [7] 0.007 | [8] 0.174 | [9] -0.024 | [10] 0.025 | [11] 0.048 | [12] 0.072 | [13] -0.044 | [14] -0.201 | [15] -0.114 | [16] -0.152 | [17] -0.149 | [18] 0.018 | [19] -0.011 | [20] 0.118

POLR2A (UniProt P24928)
inactive: [1] 0.027 | [2] 0.231 | [3] 0.049 | [4] 0.21 | [5] 0.06 | [7] -0.026 | [8] 0.023 | [9] -0.009 | [10] 0.006 | [11] -0.019 | [12] -0.014 | [13] -0.039 | [14] 0.24 | [15] -0.066 | [17] 0 | [18] -0.037 | [19] 0.004 | [20] 0.038
active: [6] 0.321 | [16] 0.511

PSMD3 (UniProt O43242)
Sequence of UniProt O43242 (O43242 whole entry, looked up): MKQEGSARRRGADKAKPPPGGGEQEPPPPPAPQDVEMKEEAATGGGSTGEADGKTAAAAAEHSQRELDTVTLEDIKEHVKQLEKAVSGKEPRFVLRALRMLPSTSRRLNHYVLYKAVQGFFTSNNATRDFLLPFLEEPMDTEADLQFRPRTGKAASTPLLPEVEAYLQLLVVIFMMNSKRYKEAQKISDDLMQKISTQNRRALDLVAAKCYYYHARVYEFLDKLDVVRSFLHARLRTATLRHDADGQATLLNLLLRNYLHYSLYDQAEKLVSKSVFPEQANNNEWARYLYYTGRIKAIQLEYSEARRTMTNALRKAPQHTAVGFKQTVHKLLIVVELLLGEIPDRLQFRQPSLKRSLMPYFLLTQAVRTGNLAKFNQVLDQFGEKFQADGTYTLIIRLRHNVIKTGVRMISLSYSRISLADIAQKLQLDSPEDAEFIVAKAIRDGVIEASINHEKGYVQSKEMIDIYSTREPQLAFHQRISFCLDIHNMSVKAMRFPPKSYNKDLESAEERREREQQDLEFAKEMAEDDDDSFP
inactive: [1] 0.058 | [2] 0.003 | [3] -0.003 | [4] 0.094 | [5] -0.028 | [6] 0.028 | [7] 0.033 | [8] 0.047 | [9] 0.047 | [10] 0.013 | [11] 0.129 | [12] 0.032 | [13] 0.008 | [14] 0.089 | [15] 0.004 | [16] -0.012 | [17] -0.064 | [18] -0.018 | [19] 0.025 | [20] -0.019

PRKCA (UniProt P17252)
inactive: [1] -0.023 | [2] -0.081 | [3] 0.044 | [4] -0.041 | [5] 0.158 | [6] -0.227 | [7] -0.052 | [8] 0.232 | [9] 0.01 | [10] -0.112 | [11] -0.043 | [12] -0.066 | [13] -0.011 | [14] -0.173 | [15] -0.233 | [16] -0.005 | [17] 0.082 | [18] -0.022 | [19] -0.026 | [20] 0.054

PTMA (UniProt P06454)
inactive: [1] -0.041 | [2] -0.302 | [3] -0.155 | [4] -0.034 | [5] 0.006 | [6] 0.059 | [7] 0.154 | [8] -0.042 | [9] 0.072 | [10] 0.199 | [11] -0.076 | [12] -0.047 | [13] 0.023 | [14] 0.001 | [15] -0.01 | [16] -0.031 | [17] 0.177 | [18] -0.147 | [19] -0.02 | [20] 0.109

PDE4DIP isoform 4 (UniProt Q5VU43)
inactive: [1] -0.007 | [2] 0.02 | [3] 0.134 | [4] -0.002 | [5] 0.072 | [6] 0.106 | [7] -0.011 | [8] 0.008 | [9] 0.01 | [10] -0.073 | [11] 0.022 | [12] -0.071 | [13] -0.054 | [14] -0.113 | [15] 0.037 | [16] -0.027 | [17] 0.021 | [18] 0.021 | [19] 0.038 | [20] 0.022

PEX11B (UniProt O96011)
Sequence of UniProt O96011 (O96011 whole entry, looked up, change not shown): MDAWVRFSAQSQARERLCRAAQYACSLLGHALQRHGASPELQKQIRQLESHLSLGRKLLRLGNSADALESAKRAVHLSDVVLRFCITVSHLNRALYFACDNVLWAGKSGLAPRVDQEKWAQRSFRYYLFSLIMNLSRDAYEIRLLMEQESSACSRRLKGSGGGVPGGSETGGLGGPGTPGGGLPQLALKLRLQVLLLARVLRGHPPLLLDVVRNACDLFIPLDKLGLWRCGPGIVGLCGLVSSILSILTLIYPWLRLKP
inactive: [1] -0.042 | [2] 0.02 | [3] 0.148 | [4] -0.012 | [5] 0.081 | [6] -0.073 | [7] 0.065 | [8] 0.014 | [9] 0.002 | [10] 0.07 | [11] -0.022 | [12] 0.081 | [13] 0.04 | [14] 0.041 | [15] -0.071 | [16] -0.043 | [17] 0.049 | [18] 0.01 | [19] -0.063 | [20] 0.058

PRKAR2A (UniProt P13861)
active: [14] -0.606
inactive: [1] 0.046 | [2] -0.038 | [3] 0.089 | [4] -0.159 | [5] 0.069 | [6] -0.02 | [7] 0.04 | [8] 0.023 | [9] 0.03 | [10] -0.056 | [11] 0.029 | [12] 0.007 | [13] 0.139 | [15] -0.055 | [16] -0.026 | [17] 0.07 | [18] 0.102 | [19] 0.004 | [20] 0.042

PRMT8 (UniProt Q9NR22)
Sequence of UniProt Q9NR22 (Q9NR22 whole entry, looked up): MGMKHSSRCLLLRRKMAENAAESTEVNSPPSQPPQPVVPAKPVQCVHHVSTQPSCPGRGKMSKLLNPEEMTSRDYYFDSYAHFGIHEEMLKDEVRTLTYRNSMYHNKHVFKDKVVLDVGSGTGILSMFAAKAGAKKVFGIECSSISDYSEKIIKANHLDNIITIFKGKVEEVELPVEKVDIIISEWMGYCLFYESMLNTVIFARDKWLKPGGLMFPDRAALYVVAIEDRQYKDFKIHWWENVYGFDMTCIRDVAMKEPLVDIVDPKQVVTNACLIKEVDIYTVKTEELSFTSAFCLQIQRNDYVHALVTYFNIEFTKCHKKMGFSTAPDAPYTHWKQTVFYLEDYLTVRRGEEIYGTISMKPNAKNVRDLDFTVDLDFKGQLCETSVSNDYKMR
inactive: [1] -0.046 | [2] -0.03 | [3] -0.043 | [4] 0.024 | [5] 0.012 | [6] -0.047 | [7] -0.024 | [8] 0.045 | [9] -0.021 | [10] 0.13 | [11] 0.002 | [12] 0.032 | [13] -0.036 | [14] 0.048 | [15] -0.064 | [16] 0.02 | [17] 0.064 | [18] -0.066 | [19] -0.136 | [20] 0.035
